# About 7,900 targets were measured; listed, in parts, are those with a hit and a random draw of the rest. About 0.6% of all pairs of compound and target were hits. Values without a mark were called inactive.
# Assays:
# Test in all cases: log2 fold change, soluble protein after heating vs DMSO (PISA); higher = thermal stabilisation; K562 cells, 10 uM, 30 min; active = over 0.2 and 3.5 SD of the protein, either way, in both replicates (recomputed)
# erlotinib = compound: C#Cc1cccc(Nc2ncnc3cc(OCCOC)c(OCCOC)cc23)c1 [erlotinib]
# Method in brief: (§1)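 Quantification of soluble protein used TMTpro 16plex LC-MS/MS, with channel sums equalised. Samples were the supernatant after 21,000xg for 90 min of pooled aliquots from K562 cells (2×10^6 cells/mL) treated with 10 μM compound for 30 min, heated for 3 min over 48°C-58°C, and extracted in PBS with 0.5% NP-40 at 4°C. Values, from duplicates, describe thermal stability against control samples on a log2 fold-change scale.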
# [1] = compound: C/C(=N\NC(=O)C1=CC(=CC=C1)S(=O)(=O)N2CCOCC2)/C3=C(C=CC(=C3)Cl)O
# Method in brief: as §1
# [2] = compound: C1=CC(=C(C=C1Cl)C2=NC3=NC=CN=C3C(=N2)NC4=CC=NC=C4)F
# Method in brief: as §1
# [3] = compound: C1=CC(=CC=C1C2=NC3=C(N2)C=C(C=C3)C(=O)N)OC4=CC=C(C=C4)Cl
# Method in brief: as §1
# [4] = compound: C1=CC2=C(C=CC(=C2)/C=C\3/C(=O)NC(=NCC4=CC=CS4)S3)N=C1
# Method in brief: as §1
# [5] = compound: C1=CC2=NC=CN=C2C=C1/C=C/3\C(=O)NC(=O)S3
# Method in brief: as §1
# [6] = compound: C1=CC=C(C=C1)C2=NC(=C(N2)C3=CC=NC=C3)C4=CC(=C(C=C4)Cl)O
# Method in brief: as §1
# [7] = compound: C1=CC=C2C(=C1)C3=NNC4=CC=CC(=C43)C2=O
# Method in brief: as §1
# [8] = compound: C1CCN(C1)C(=O)NC2=CC=CC(=C2)NC3=NC=C(C(=N3)NCCC4=CN=CN4)Br
# Method in brief: as §1
# [9] = compound: C1CN(CCC1(CC2=CC=C(C=C2)Cl)N)C3=NC=NC4=C3C=CN4
# Method in brief: as §1
# IRAK-1-4 Inhibitor I = compound: C1COCCN1CCN2C3=CC=CC=C3N=C2NC(=O)C4=CC(=CC=C4)[N+](=O)[O-] [IRAK-1-4 Inhibitor I]
# Method in brief: as §1
# ibrutinib = compound: C=CC(=O)N1CCC[C@@H](n2nc(-c3ccc(Oc4ccccc4)cc3)c3c(N)ncnc32)C1 [ibrutinib]
# Method in brief: as §1
# [10] = compound: CC(=O)c1cnc2ccc(-c3cc(Cl)c(O)c(Cl)c3)nc2c1N[C@H]1CC[C@H](CN(C)C)CC1
# Method in brief: as §1
# ralimetinib = compound: CC(C)(C)Cn1c(N)nc2ccc(-c3[nH]c(C(C)(C)C)nc3-c3ccc(F)cc3)nc21 [ralimetinib]
# Method in brief: as §1
# [11] = compound: CC(C)(O)CC(=O)NCCn1ccc2ncnc(Nc3ccc(Oc4cccc(C(F)(F)F)c4)c(Cl)c3)c21
# Method in brief: as §1
# [12] = compound: CC(C)C1=C2N=C(C=C(N2N=C1)NCC3=CC=CC=C3)NCCCCCCN
# Method in brief: as §1
# [13] = compound: CC(C)C[C@@H](C=O)NC(=O)[C@H](CC(C)C)NC(=O)[C@H](CC(C)C)NC(=O)OCc1ccccc1
# Method in brief: as §1
# pinometostat = compound: CC(C)N(C[C@H]1O[C@@H](n2cnc3c(N)ncnc32)[C@H](O)[C@@H]1O)[C@H]1C[C@@H](CCc2nc3cc(C(C)(C)C)ccc3[nH]2)C1 [pinometostat]
# Method in brief: as §1
# [14] = compound: CC1=C(C(CC(=O)N1)C2=CC=C(C=C2)C(F)(F)F)C(=O)NC3=C(C=C4C(=C3)C=NN4)F
# Method in brief: as §1
# [15] = compound: CC1=C(C2=C(C=C1)C(=O)C3=CC=CC=C3N2CCCN)C
# Method in brief: as §1
# Chain of UniProt P10606 (P10606 whole entry, looked up): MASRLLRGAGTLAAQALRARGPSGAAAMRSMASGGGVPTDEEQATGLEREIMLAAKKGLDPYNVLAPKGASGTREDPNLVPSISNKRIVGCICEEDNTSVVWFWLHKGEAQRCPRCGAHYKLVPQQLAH
# Chain of UniProt Q5JTJ3 (Q5JTJ3 whole entry, looked up): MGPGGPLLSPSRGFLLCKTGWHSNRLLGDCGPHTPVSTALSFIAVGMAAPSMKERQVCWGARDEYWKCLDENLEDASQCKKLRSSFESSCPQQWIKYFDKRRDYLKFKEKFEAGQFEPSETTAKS
# Chain of UniProt O75976 (O75976 whole entry, looked up): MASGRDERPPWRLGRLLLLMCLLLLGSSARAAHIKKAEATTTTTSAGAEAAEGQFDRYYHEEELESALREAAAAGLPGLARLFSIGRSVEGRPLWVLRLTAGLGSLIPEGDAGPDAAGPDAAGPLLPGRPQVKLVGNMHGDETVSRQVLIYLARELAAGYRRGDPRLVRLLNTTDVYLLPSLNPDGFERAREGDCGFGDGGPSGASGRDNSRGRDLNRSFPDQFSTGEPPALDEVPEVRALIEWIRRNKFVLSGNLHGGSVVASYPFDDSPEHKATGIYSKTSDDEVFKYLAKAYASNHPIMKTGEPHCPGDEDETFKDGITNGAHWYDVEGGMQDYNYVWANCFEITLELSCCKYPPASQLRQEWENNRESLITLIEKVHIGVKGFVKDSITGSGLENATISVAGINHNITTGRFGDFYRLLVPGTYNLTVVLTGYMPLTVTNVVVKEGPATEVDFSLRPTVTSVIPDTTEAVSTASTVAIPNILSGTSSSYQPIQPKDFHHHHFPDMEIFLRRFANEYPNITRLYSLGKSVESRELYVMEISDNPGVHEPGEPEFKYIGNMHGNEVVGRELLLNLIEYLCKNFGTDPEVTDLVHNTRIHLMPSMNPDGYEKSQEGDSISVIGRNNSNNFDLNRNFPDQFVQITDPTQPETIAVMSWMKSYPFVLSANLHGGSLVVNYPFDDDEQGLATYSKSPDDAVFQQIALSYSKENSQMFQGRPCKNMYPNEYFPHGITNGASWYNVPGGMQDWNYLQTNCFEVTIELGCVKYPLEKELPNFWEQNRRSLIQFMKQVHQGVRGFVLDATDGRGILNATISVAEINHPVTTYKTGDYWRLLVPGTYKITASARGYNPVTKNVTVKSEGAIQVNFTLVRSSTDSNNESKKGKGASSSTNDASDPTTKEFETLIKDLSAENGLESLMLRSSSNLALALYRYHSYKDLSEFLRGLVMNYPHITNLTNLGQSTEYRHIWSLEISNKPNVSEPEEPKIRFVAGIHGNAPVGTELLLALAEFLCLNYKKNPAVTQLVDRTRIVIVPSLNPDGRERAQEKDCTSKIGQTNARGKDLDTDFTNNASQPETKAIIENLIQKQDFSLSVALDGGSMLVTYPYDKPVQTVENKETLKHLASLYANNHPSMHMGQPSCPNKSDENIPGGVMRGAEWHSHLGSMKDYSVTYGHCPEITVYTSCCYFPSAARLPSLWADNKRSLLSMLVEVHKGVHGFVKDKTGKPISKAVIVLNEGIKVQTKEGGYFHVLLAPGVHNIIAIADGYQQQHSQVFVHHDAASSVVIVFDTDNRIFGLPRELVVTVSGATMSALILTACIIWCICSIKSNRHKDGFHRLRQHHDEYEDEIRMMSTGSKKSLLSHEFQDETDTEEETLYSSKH
# Chain of UniProt P14854 (P14854 whole entry, looked up): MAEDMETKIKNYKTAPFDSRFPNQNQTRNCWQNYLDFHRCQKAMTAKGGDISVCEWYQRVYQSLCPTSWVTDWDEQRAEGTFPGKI
# Chain of UniProt Q9UNS2 (Q9UNS2 whole entry, looked up): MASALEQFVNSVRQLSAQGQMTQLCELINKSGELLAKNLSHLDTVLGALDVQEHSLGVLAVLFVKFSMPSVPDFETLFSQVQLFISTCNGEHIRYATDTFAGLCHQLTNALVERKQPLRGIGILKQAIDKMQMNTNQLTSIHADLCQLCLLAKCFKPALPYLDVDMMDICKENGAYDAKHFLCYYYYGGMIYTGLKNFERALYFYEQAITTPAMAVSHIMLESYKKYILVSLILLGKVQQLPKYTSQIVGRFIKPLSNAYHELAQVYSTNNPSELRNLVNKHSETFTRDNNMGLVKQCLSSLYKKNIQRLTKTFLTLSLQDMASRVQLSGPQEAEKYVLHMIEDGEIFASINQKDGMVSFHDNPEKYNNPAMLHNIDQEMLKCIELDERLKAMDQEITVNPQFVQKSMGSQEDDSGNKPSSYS
# Chain of UniProt Q8N163 (Q8N163 whole entry, looked up): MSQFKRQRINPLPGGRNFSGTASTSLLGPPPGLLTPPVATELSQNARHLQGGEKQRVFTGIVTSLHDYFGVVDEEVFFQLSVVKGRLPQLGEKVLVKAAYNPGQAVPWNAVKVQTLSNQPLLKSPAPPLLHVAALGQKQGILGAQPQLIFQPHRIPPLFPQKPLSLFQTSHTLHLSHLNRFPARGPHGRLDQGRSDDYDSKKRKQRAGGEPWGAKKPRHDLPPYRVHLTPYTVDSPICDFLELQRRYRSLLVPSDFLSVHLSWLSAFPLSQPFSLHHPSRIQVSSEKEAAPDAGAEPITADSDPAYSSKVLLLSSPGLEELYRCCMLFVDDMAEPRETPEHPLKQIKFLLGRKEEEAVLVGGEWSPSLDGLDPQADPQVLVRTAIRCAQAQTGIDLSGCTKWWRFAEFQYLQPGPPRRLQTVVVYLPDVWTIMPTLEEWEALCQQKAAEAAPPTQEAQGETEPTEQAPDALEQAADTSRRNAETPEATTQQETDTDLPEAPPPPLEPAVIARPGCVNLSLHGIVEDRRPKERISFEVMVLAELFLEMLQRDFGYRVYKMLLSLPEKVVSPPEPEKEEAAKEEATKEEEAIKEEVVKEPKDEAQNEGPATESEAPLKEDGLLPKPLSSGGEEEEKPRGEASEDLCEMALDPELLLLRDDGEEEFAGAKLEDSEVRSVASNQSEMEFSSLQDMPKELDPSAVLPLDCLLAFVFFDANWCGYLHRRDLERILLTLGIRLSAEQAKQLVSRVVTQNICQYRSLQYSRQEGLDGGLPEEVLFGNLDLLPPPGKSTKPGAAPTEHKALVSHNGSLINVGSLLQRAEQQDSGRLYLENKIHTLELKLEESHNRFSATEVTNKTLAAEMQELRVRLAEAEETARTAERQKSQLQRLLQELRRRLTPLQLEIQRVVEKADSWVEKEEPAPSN
# Chain of UniProt A6NHX0 (A6NHX0 whole entry, looked up): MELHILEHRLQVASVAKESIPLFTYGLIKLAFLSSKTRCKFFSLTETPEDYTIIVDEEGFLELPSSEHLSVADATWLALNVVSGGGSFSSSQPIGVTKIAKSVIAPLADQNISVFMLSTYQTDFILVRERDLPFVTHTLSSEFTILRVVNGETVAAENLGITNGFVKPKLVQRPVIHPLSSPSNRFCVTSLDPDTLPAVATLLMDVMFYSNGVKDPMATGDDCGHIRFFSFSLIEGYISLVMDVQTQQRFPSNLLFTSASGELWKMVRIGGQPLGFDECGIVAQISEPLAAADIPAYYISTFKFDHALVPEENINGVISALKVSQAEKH
# Chain of UniProt Q9Y3X0 (Q9Y3X0 whole entry, looked up): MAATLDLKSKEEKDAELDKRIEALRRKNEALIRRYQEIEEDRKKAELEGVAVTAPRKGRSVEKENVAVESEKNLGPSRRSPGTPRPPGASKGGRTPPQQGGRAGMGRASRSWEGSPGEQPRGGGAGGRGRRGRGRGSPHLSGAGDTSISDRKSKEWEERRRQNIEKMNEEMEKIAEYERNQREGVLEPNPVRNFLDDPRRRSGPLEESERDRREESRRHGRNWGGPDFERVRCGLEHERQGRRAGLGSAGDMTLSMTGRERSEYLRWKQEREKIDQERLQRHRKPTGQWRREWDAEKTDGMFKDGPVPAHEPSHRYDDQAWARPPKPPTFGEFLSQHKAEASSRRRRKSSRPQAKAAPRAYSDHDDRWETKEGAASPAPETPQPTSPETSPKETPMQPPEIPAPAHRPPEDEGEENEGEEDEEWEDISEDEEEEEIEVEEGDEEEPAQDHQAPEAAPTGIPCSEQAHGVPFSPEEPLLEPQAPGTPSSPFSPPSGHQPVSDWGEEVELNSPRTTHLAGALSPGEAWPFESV
# Chain of UniProt P15954 (P15954 whole entry, looked up): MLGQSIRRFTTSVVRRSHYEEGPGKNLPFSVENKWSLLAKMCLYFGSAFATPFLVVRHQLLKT
# Chain of UniProt O60563 (O60563 whole entry, looked up): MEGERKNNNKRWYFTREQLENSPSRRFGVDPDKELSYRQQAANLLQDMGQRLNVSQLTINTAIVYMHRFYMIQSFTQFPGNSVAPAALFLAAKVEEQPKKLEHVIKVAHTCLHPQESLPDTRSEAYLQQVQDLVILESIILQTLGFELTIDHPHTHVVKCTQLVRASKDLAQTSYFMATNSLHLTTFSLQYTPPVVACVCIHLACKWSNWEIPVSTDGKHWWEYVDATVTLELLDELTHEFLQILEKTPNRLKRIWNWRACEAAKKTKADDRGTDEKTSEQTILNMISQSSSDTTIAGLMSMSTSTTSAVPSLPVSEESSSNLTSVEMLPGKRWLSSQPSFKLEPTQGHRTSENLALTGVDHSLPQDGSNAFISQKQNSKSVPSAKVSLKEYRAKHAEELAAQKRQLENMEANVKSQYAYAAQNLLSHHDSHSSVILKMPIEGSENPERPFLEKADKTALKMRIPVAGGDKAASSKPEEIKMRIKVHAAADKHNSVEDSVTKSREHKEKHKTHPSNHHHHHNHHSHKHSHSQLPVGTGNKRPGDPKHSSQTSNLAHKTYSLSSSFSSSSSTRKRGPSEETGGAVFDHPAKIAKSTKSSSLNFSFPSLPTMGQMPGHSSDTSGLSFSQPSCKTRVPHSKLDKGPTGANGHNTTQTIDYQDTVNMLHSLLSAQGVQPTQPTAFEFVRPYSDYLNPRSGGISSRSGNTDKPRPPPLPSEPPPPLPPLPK
# Chain of UniProt Q99807 (Q99807 whole entry, looked up): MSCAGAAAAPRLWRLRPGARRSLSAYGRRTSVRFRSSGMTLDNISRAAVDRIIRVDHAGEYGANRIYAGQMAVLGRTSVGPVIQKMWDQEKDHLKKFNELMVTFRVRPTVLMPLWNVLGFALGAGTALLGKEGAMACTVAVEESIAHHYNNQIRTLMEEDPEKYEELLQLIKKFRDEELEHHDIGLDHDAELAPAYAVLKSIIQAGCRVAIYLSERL
Target,log2 fold change (erlotinib),log2 fold change [1],log2 fold change [2],log2 fold change [3],log2 fold change [4],log2 fold change [5],log2 fold change [6],log2 fold change [7],log2 fold change [8],log2 fold change [9],log2 fold change (IRAK-1-4 Inhibitor I),log2 fold change (ibrutinib),log2 fold change [10],log2 fold change (ralimetinib),log2 fold change [11],log2 fold change [12],log2 fold change [13],log2 fold change (pinometostat),log2 fold change [14],log2 fold change [15]
COX7C (UniProt P15954),-0.006,0.134,0.209,0.154,-0.174,0.073,0.08,0.27,-0.003,0.047,-0.013,0.057,-0.013,0.301,0.041,0.184,0.074,0.092,0.022,0.009
CPD (UniProt O75976),-0.025,-0.08,0.009,0.028,0.055,0.011,-0.007,-0.041,-0.045,0.008,-0.011,-0.018,-0.015,-0.03,-0.058,-0.126,0.077,0.002,0.04,-0.019
COA6 isoform 2 (UniProt Q5JTJ3),0.012,0.022,0.045,0.007,0.023,0.062,-0.053,-0.108,0.047,0.02,0.043,0.036,0.019,-0.071,0.045,0.059,-0.026,-0.04,0.016,-0.004
COX6B1 (UniProt P14854),0.027,0.011,0.247,-0.045,0.118,0.048,0,-0.037,-0.003,-0.019,-0.046,-0.038,-0.013,-0.144,-0.103,0.038,-0.01,0.017,0.045,0.103
CRTC2 (UniProt Q53ET0),0.194,0.151,0.039,0.035,0.093,0.073,-0.129,-0.14,-0.233,0.08,-0.024,-0.048,-0.151,0,-0.053,-0.058,-0.032,0.01,0.113,0.101
C4A (UniProt P0C0L4),-0.117,-0.05,0.024,0.078,0.12,-0.032,0.002,-0.132,0.072,0.104,0.017,0.08,-0.01,-0.083,0.226,0.111,0.01,-0.11,0.086,-0.192
CDK13 (UniProt Q14004),-0.064,0.039,-0.147,0.028,-0.126,-0.014,-0.012,-0.212,-0.006,-0.129,-0.05,0.024,-0.52 (active),0.199,0.031,-0.171,0.081,0.043,0.013,-0.017
CIZ1 (UniProt Q9ULV3),0.002,0.024,0.032,0.069,0.009,0.083,-0.092,-0.085,0.034,-0.016,0.013,-0.03,-0.044,0.056,-0.056,0.035,0.053,-0.02,-0.02,-0.248 (active)
CCNT1 (UniProt O60563),-0.026,0.036,-0.141,0.047,-0.041,-0.05,-0.129,-0.084,-0.014,-0.059,-0.004,0.001,-0.603 (active),0.054,0.042,-0.375 (active),0.105,0.213,-0.003,-0.112
COX5B (UniProt P10606),-0.068,0.062,0.16,-0.041,0.032,0.03,0.114,-0.023,-0.067,-0.003,0.008,-0.012,-0.079,0,0.106,0.428 (active),-0.082,-0.071,0.003,0.204
CCAR2 isoform 2 (UniProt Q8N163),0.027,0.063,0.033,-0.014,0.071,0,0.014,-0.039,0.001,0.007,-0.111,-0.061,-0.037,0.027,-0.222,-0.477 (active),-0.004,-0.039,0.111,-0.252
CCDC9 (UniProt Q9Y3X0),0.017,-0.116,-0.036,0.047,-0.045,0.034,0.027,-0.02,0.062,0.034,-0.05,0.078,0.173,0.031,0.053,0.105,0.087,-0.024,0.021,0.296 (active)
CHCHD1 (UniProt Q96BP2),-0.034,-0.007,-0.048,0.027,-0.135,-0.003,-0.057,0.039,0.022,-0.091,-0.071,0.119,-0.009,-0.117,0.026,-0.027,0.037,-0.021,0.08,-0.19
CASTOR2 (UniProt A6NHX0),-0.026,0.117,0.013,0.018,-0.031,0.017,0.029,-0.017,-0.065,-0.002,0.078,0.046,0.008,-0.006,0.016,0.031,0.046,-0.013,-0.004,0.019
COPS3 (UniProt Q9UNS2),-0.019,0.035,0.091,0.016,0.055,0.01,-0.009,0.007,0.014,0.014,0.029,0.011,-0.023,-0.096,-0.014,0.028,-0.065,-0.046,-0.007,-0.003
COQ7 (UniProt Q99807),0.082,-0.014,0.075,0.023,-0.005,0.068,-0.024,-0.009,0.02,0.052,0.08,0.021,-0.064,-0.03,0.01,-0.034,0,-0.016,-0.018,-0.035

# From the supplement of paper PMC10849652
